# Bioassay records as filed in PubChem.
# This is a sample that favours compounds with a hit; in the whole collection about 3.4% have one here.
# Ecoli rRNA inh – selective bacterial rRNA inhibition in E. coli. GFP signal change (wild-type ribosome), % (no concentration beside the values). actives 1.6% (n = 350,000). AID 720706. E. coli WT GFP vs humanized-ribosome RFP mutants, fluorescence, 24 h; stronger effect = lower value; DMSO median 0, no signal -100;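 active = significant combined selectivity score with lowered wild-type GFP, culture density cut under 30%, mutant RFP and density less affected; inactive = any of these conditions unmet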
# PAX8 inh HTS – lowers PAX8-driven luciferase in RMG-I cells; inhibition, % at 12.6 µM; actives 1.2% (n = 360,000); AID 652154; RMG-I TPO-luciferase reporter, SteadyGlo, 24 h;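 active = mean replicate inhibition at least 60% with every replicate also reaching 60%; inconclusive = only one of the two criteria is met; inactive = mean below 60% and not all replicates reaching 60%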;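 note: luciferase light reporting Pax8 driven TPO promoter activity; plate controls were median of neutral control wells for no effect and mitoxantrone controls for full effect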
# EWS-Fli block – EWS/Fli transcriptional activity inhibition; AID 651661; inhibition, % at 12.6 µM; actives 0.67% (n = 350,000); A673 NR0B1-luciferase reporter, viability-normalised;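 active = mean inhibition of at least 50% after viability correction, with every replicate also passing that limit; inconclusive = mean reaches 50% but only one of two replicates passes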;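 note: firefly luciferase signal divided by Alamar Blue viability fluorescence both relative to DMSO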
# SIRT5 block – blocks human SIRT5 desuccinylation of peptide | Purified SirT5, succinyl-peptide AMC, trypsin-coupled fluorescence | actives 1.1% (n = 330,000) | inhibition, % at 15 µM; in the data active = inhibition above about 15%; inconclusive = no clear call, values can overlap the other calls
# Target sequence (Q9NXA8 whole entry, looked up): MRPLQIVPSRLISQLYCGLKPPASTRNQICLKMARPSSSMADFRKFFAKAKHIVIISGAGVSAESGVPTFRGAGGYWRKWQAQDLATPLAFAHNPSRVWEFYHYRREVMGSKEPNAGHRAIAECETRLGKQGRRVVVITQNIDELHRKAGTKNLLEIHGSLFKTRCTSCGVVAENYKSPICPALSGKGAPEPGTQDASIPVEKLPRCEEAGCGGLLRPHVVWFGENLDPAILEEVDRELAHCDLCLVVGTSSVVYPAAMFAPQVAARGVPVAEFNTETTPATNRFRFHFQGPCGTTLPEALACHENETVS
# LGR2 inh – blocks bursicon-induced cAMP signaling via Drosophila LGR2 | HEK293 LGR2, CRE-luciferase, bursicon-stimulated, 4 h | inhibition, % at 9.99 µM | actives 0.35% (n = 380,000) | AID 720647;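 active = drop in luminescence signal, shown as inhibition above about 50% in the replicate tests, limit read from the data, passing the limit was not always enough; inconclusive = probably only some replicates passing the limit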;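 note: agonist challenge used bursicon conditioned medium at about half maximal strength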
# PGC1a acetyl inh – lowers PGC1a acetylation signal in U2OS cells; AlphaScreen anti-acetyl-lysine; with virally co-expressed GCN5 acetyltransferase; inhibition, % at 15.6 µM; actives 0.17% (n = 350,000);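 active = every replicate shows inhibition of at least 40%; inconclusive = mean inhibition at least 40% but some replicate below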;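 note: 0% = neutral control wells and 100% = positive control wells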
# AID977621 – growth inhibition of wild-type GFP E. coli, dose response, H69 mutant RFP, cherry-pick; shares compounds with Ecoli rRNA inh; E. coli wild-type GFP strain growth, fluorescence, 24 h; activity change, negative = inhibition at 50 µM; 1,900 tested, under 10 active; AID 977621;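 active = Wild-type ribosome reporter drop at least double the humanized mutant ribosome reporter drop, growth loss under a set limit; inconclusive = no clear call, values can overlap the other calls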;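 note: wild-type GFP and H69 mutant RFP strains grown together 50/50 in each well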
# AID977628 – growth of wild-type and h24-humanized E. coli strains – h24 mutant RFP vs wild-type GFP, cherry-pick, dose response; shares compounds with Ecoli rRNA inh; E. coli WT GFP strain growth, fluorescence, 24 h; activity change, negative = inhibition at 50 µM; 1,900 tested, under 10 active; AID 977628;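 active = compound lowering the normal-ribosome reporter at least twice as much as the humanized-ribosome reporter, growth loss under a set limit; inconclusive = no clear call, values can overlap the other calls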;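 note: wild-type GFP and h24 humanized RFP strains co-cultured 1 to 1 per well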
# Active calls of the source: *; ? = inconclusive; . = no result shown.
SMILES,Ecoli rRNA inh,PAX8 inh HTS,EWS-Fli block,SIRT5 block,LGR2 inh,PGC1a acetyl inh,AID977621,AID977628
COc1ccc2nc(N)sc2c1,.,.,.,.,-7.3,-1.1,.,.
CCC(=O)N1CCC2(CC1)CN(S(C)(=O)=O)[C@H](CO)c1[nH]c3cc(OC)ccc3c12,0.7,.,.,.,.,.,.,.
Cc1ccc(NC(=O)NC2=N/C(=C(/C#N)C(=O)N3CCCC3)c3ccccc32)cc1,.,-96.3,.,.,.,-2.9,.,.
COC(=O)C1=C(C)N(Cc2ccccc2C(F)(F)F)C(=NCc2ccc3c(c2)OCO3)NC1c1ccc(C(F)(F)F)cc1 (centres undefined),2.6,10.3,16.7,-0.3,-7.7,.,.,.
C[C@@H]1CCCCO[C@@H](CN(C)C)[C@H](C)CN([C@H](C)CO)C(=O)c2cc(NC(=O)Nc3cccc4ccccc34)ccc2O1,-1.4,14.0,-7.9,0.5,3.9,2.9,-9.07,?
COc1ccc(NC(=O)Nc2cccc3c2O[C@H](CN(C)S(=O)(=O)c2ccc(Cl)cc2)[C@@H](C)CN([C@H](C)CO)C3=O)cc1,-5.1,-7.0,-8.2,-2.8,16.7,1.6,.,?
O=C(Cc1ccncc1)Nc1ccc2c(c1)[C@H]1C[C@@H](CC(=O)N3CCCCC3)O[C@H](CO)[C@H]1O2,2.9,.,.,.,.,.,.,.
O=C(C[C@H]1C=C[C@H](NC(=O)Nc2ccc(F)cc2)[C@@H](CO)O1)NCc1cccc(F)c1,-1.2,.,-0.7,-3.6,9.2,1.2,.,.
Cc1noc(C)c1NC(=O)Nc1cccc2c1O[C@@H](CN(C)Cc1ccc(Oc3ccccc3)cc1)[C@@H](C)CN([C@@H](C)CO)C2=O,-3.7,.,8.0,3.3,18.0,1.2,.,.
COc1ccc(NC(=O)c2ccc(COc3ccccc3Br)o2)c(OC)c1,-16.4*,-6.0,-21.4,-3.2,4.6,3.1,-12,-0.848
COc1cc(NC(=O)CSc2nc(C)cs2)cc(OC)c1,-29.6*,.,-6.9,-4.1,-7.5,-5.7,-16.2,.
CC(NC(=O)C12CC3CC(C)(CC(C)(C3)C1)C2)c1ccncc1 (centres undefined),-23.6*,-0.2,-7.7,.,8.8,0.0,-19.6,-7.7
O=C(C[n+]1ccn(-c2ccccc2)c1)c1ccc([N+](=O)[O-])cc1,-21.7*,-1.2,15.0,-4.2,8.5,-4.2,.,-7.84
COCC#Cc1cnc2c(c1)C(=O)N([C@@H](C)CO)C[C@@H](C)[C@@H](CN(C)C)O2,2.1,.,-1.4,8.8,-8.2,-6.5,.,.
O=S(=O)(Cc1ccco1)Cc1nc(-c2ccc(Cl)cc2)cs1,-33.8*,-5.3,1.8,-2.3,-13.3,-5.5,-1.07,-4.72
C[C@@H]1CN([C@H](C)CO)S(=O)(=O)c2ccc(C#Cc3ccncc3)cc2O[C@@H]1CN(C)S(=O)(=O)c1ccccc1,-1.5,.,13.9,3.9,2.5,-3.6,.,.
C[C@H](CO)N1C[C@H](C)[C@@H](CN(C)C)OCCCC[C@H](C)Oc2ccc(NC(=O)Nc3cccc4ccccc34)cc2C1=O,0.9,0.5,4.3,0.0,14.9,-7.2,4.03,?
Cc1ccc(S(=O)(=O)N(C(=O)c2ccncc2)c2ccc(OC(=O)c3ccncc3)cc2)c(C)c1,-18.3*,19.4,13.0,-0.8,25.7,.,1.94,0.875
CCOC(=O)CCSc1n[nH]c(=S)s1,-20.7*,-16.9,0.4,-4.3,-21.7,.,-14.4,-2.74
OC(COc1ccc(Cl)cc1)CN1CCN(c2ccccn2)CC1 (centres undefined),-21.8*,-0.2,3.9,-7.2,.,0.5,.,-6.82
CCCNC(=O)[C@@]1(Sc2ccc(C)cc2)CC(=O)N(C2CCCCC2)[C@@H]1c1ccc(CO)cc1I,.,6.2,-4.1,4.9,.,-3.1,.,.
C[n+]1ccccc1/C=C/c1cc(Br)ccc1O,-21.3*,14.3,-16.7,1.9,-6.7,.,.,?
O=C1CSC(c2cccnc2)N1Cc1ccc(Cl)c(Cl)c1 (centres undefined),-34.5*,23.1,4.0,-0.6,-0.4,.,.,-4.76
O=C(COC(=O)C1CC2C=CC1C2)Nc1ccc([N+](=O)[O-])cc1 (centres undefined),-30.7*,-4.2,-3.1,-0.2,-15.7,-3.1,-16.7,-11.5
O=C(CSc1nc2ccccc2n1S(=O)(=O)c1cccc([N+](=O)[O-])c1)NCCc1ccccc1,-32.6*,1.5,-4.5,-7.5,-6.3,.,-6.5,-8.42
